Source: ChEMBL document CHEMBL3988442, “University of Dundee, Small-Polar-MMV Screening Library” (2021)
Screen size: about 48,000 compounds; about 13,000 (27%) showed an effect of 50% or more. This is one part of the list.

The compounds below were run on Wolbachia pipientis (assay: Anti-Wolbachia Cell-Based Screen). Conditions: 5 µM.
Format: functional
Parameters: scale not given: in the data most compounds retested in dose-response had high values

In order of falling “Percent Effect” value:
1. CNc1nc(C(=O)N2CCCn3nc(C(=O)N4CCCC4)cc3C2)cs1  132.4%
2. O=C1CCCN1Cc1noc(-c2ccc(Cl)cc2)n1  123.5%
3. C[C@]1(O)CCN(Cc2nccs2)C[C@@H]1Oc1cccc(F)c1  121.8%
4. CCN(Cc1ccc2c(c1)OCO2)S(=O)(=O)N(C)C(C)C  112.9%
5. CC(=O)Nc1nc(CN2CCOC(Cn3cccn3)C2)cs1 (configuration not stated)  107.9%
6. Cn1cncc1CN1CC[C@](C)(O)[C@@H](Oc2cccc(F)c2)C1  104.7%
7. Br.Cc1cc(C)c(N(CC(O)CNCc2ccccc2)S(C)(=O)=O)c(C)c1 (configuration not stated)  104.6%
8. Cc1ncc(CN2CC[C@@](C)(O)[C@H](Oc3cccc(F)c3)C2)cn1  104.1%
9. O=C(C1CCOC1)N1C[C@H]2CN(Cc3cccnc3)C(=O)[C@H]2C1.O=C(O)C(F)(F)F (some centres not stated)  101.2%
10. Cc1cc(C)c(N(CC(O)CNCc2ccco2)S(C)(=O)=O)c(C)c1.O=C(O)c1ccccc1 (configuration not stated)  101.1%
11. CNc1nc(C(=O)N2CCn3nc(C(=O)OC)cc3C2)cs1  99.12%
12. C[C@]1(O)CCN(Cc2cccnc2)C[C@@H]1Oc1cccc(F)c1  99%
13. O=C(C1CCOC1)N1C[C@H]2CN(Cc3ccncc3)C(=O)[C@H]2C1.O=C(O)C(F)(F)F (some centres not stated)  94.79%
14. CCN(Cc1ccc2c(c1)OCO2)S(=O)(=O)N(C)C  94.54%
15. CC(=O)Nc1nc(CN2CCOC(Cn3nc(C)cc3C)C2)cs1 (configuration not stated)  94.09%
16. CC(=O)Nc1nc(CN2CCOC(Cn3cncn3)C2)cs1 (configuration not stated)  64.84%
17. O=C(Nc1cccc(CN2CCOC2=O)c1)N1CCSCC1  46.29%
18. Cn1c(CN2CCOCC2)nnc1C1CCCN(C(=O)CCC2CC2)C1 (configuration not stated)  24.17%
19. Fc1ccc(OCc2nnc([C@H]3CCN(Cc4cccnc4)C3)o2)cc1  16.65%
20. CCN(Cc1cccs1)S(=O)(=O)N(C)C(C)C  15.86%
21. O=C(O)C(=O)O.c1cncc(-c2noc(C3CN(Cc4cccs4)C3)n2)c1  13.98%
22. O=S(=O)(Cc1cccc(F)c1)NCC(O)Cc1ccccc1 (configuration not stated)  13.38%
23. Cc1ccc(-n2cc(CN3CCN(C)[C@@H]4CS(=O)(=O)C[C@@H]43)cn2)cc1  6.274%
24. Cc1cc(C(=O)N2CCn3nc(C(=O)NC4CC4)cc3C2)nc(C)n1  5.79%
25. O=C1CCCN1CCc1noc(-c2ccc(Cl)cc2)n1  5.135%
26. CCOc1ccc(CN2CC[C@@](C)(O)[C@@H](Cc3ccccc3)C2)cn1  4.384%
27. C[C@]1(O)CCN(Cc2cncs2)C[C@@H]1Oc1cccc(F)c1  4.149%
28. CN1CC2(CCN(Cc3cccnc3)CC2)c2cc(F)ccc21  3.699%
29. COc1ncc(CN2CC[C@@](C)(O)[C@H](Oc3cccc(F)c3)C2)cn1  2.732%
30. CC(=O)Nc1nc(CN2CCOC(Cn3cc(C)cn3)C2)cs1 (configuration not stated)  2.495%
31. COC(=O)CN(C(=O)c1ccoc1)c1cccc(F)c1  2.098%
32. CCc1nc(C)c(CN2CCCC(c3nn(C)c(=O)n3CC)C2)[nH]1 (configuration not stated)  1.561%
33. O=C1CCCN1CCc1noc(-c2ccsc2)n1  1.002%
34. NC(=O)CN1CC2(CCC1=O)CCN(Cc1ccc(F)cc1Cl)CC2  0.9976%
35. CCN(C)S(=O)(=O)N(CC)Cc1ccc2c(c1)OCO2  0.6799%
36. CC(C)[C@@H]1CN(C(=O)c2ccc3c(c2)CCCO3)C[C@H]1NS(C)(=O)=O  0.04909%
37. CCN(C)C(=O)c1cccc(S(=O)(=O)NCCc2nc(C)cc(=O)[nH]2)c1  -0.1797%
38. Cc1noc(CS(=O)(=O)CC(=O)NC(C)c2ccccc2)n1 (configuration not stated)  -0.1878%
39. CCN(Cc1ccc2c(c1)OCCO2)S(=O)(=O)N(C)C(C)C  -1.208%
40. O=C(NCc1ccccc1Cn1ccnc1)N1CCSCC1  -1.657%
41. O=C(C1CCOC1)N1CCC2(CC1)COCCN(Cc1ccncc1)C2.O=C(O)C(F)(F)F.O=C(O)C(F)(F)F (configuration not stated)  -2.392%
42. CN1CC(=O)N(c2cccc(F)c2)CC12CCN(Cc1nccs1)C2.O=C(O)C(F)(F)F.O=C(O)C(F)(F)F (configuration not stated)  -3.054%
43. O=S(=O)(Cc1ccccc1CN1CCOCC(O)C1)c1ccccc1 (configuration not stated)  -4.778%
44. CN(C)CCN1C[C@@H]2CN(C(=O)C3CCOC3)C[C@@H]2C1=O.O=C(O)C(F)(F)F (some centres not stated)  -5.233%
45. CCc1[nH]c2c(CNc3cncc(C(=O)N(C)C)n3)cc(F)cc2c1C  -5.745%
46. CN(Cc1ccccc1O)C(=O)Nc1cc(F)cc(N2CCCC2)c1  -6.524%
47. O=C(O)C(F)(F)F.O=C(c1ccsc1)N1C[C@H]2CN(Cc3cccnc3)C(=O)[C@H]2C1  -7.854%
48. CN1CC(=O)N(c2cccc(F)c2)CC12CCN(Cc1cncn1C)C2.O=C(O)C(F)(F)F.O=C(O)C(F)(F)F (configuration not stated)  -8.718%
49. Cc1ccc(C(=O)O)cc1S(=O)(=O)N(CC(C)O)c1ccccc1 (configuration not stated)  -9.364%
50. CCNc1ncc(C(=O)NCC2OCCc3ccccc32)cn1 (configuration not stated)  -9.42%
51. CCOc1cc(CNCc2cnc(C)cn2)c(Cl)cc1OC(C)C  -9.744%
52. COC(=O)c1ccc(NC(=O)CNCc2ccco2)cc1  -10.44%
53. CCCc1nc(C(=O)N2CCCn3nc(CCC(=O)O)cc3C2)cs1  -10.82%
54. Cc1ccc(O)c(CN2CCn3nc(C(=O)N4CCCC4)cc3C2)n1  -10.87%
55. CNc1nc(C(=O)N2CCCC(CO)(CCCOC)C2)cs1 (configuration not stated)  -13.19%
56. CCC(C)(NCc1nc(C)c(C)o1)c1nccs1 (configuration not stated)  -14.02%
57. Cc1ccnc(C(NC(=O)c2oc(C)nc2C)C2CC2)n1 (configuration not stated)  -17.11%
58. CCN(Cc1ccc2c(c1)OCO2)c1ncc(S(N)(=O)=O)s1  -18.45%
59. COCC(C)(C#N)NC(=O)COc1ccccc1 (configuration not stated)  -21.26%
60. CC(=O)N(C)c1nc(CN2CCOC(Cn3cccn3)C2)cs1 (configuration not stated)  -26.66%
61. Cc1ccc(N(C)CC(O)COCc2ccccc2)c(C)c1 (configuration not stated)  -35.03%
62. CC(C)(N)c1cn([C@@H]2c3ccccc3C3(CCNCC3)[C@H]2O)nn1  -37.53%
